Measurements: ChEMBL document CHEMBL1201862, “PubChem BioAssay data set” (2004)
Hit rate of the full screen: of about 44,000 sequences, about 2,900 (6.6%) were called active. No stated cut-off is given here; in the data, active = GI50 up to about 1.1 µM and inactive = higher. These entries were drawn from the full list. Measured potencies and affinities stand elsewhere.

tested on: MDA-MB-231

| Substance | GI50 [µM] |
| --- | --- |
| [Bis(aminomethyl)tetramethylenesilane]tetrachloropaltinum(IV), CHEMBL2146189 | 21 |
| [Bis(aminomethyl)pentamethylenesilane]tetrachloropaltinum(IV), CHEMBL2146204 | 19.6 |
| CISPLATIN, CHEMBL11359 | 22.4 |
| [Bis(aminomethyl)tetramethylenesilane]dichloropaltinum(II), CHEMBL2146205 | 48.6 |
| [Bis(aminomethyl)pentamethylenesilane]dichloropaltinum(II), CHEMBL2146202 | 2.01 |
| [Bis(aminomethyl)dimethylsilane]tetrachloroplatinum(IV), CHEMBL2146190 | 60.1 |
